# Measurements from PubChem BioAssay (Tox21).
# Records with an inconclusive call do not appear. Where a call stands in place of a potency, no number is given. Values without a mark were called inactive. The source made the active and inactive calls. Unless noted, calls come from the whole dose curve; as a rule, active = well fitted curve in the direction sought with a large enough effect in the repeat runs; inconclusive = weak or mixed curves; inactive = no such curve, though single readings can be large; an effect the other way counts as inactive or inconclusive.
# Columns and labels:
# [1] = qHTS assay to identify small molecule agonists of the estrogen related receptor (ERR) signaling pathway (AID 1224820)
# In short: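 After 6 h plating (2,000 cells/well) and 18 h compound treatment at 37 C, ERR cells were lysed with One-Glo and luminescence read after 30 min at room temperature.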
# [2] = tested on: estrogen-related receptor alpha (ERRalpha) with PGC-1alpha coactivator, human; experiment: qHTS assay to identify small molecule antagonists of the estrogen related receptor signaling pathway with the pleiotropic PPARgamma coactivator (PGC) (AID 1224821; calls by dose curve;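 note: series mostly up to about 46 µM; lower luminescence signal means antagonism of PGC/ERR signalling; nearly all actives have a fitted effect of over 50% in size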)
# In short: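 Luminescence from One-Glo luciferase reagent (30 min, room temperature) measured after 18 h compound treatment at 37 °C. Cells carry the PGC/ERR reporter and were seeded 6 h prior to dosing.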
# [3] = qHTS assay to identify small molecule antagonists of the estrogen related receptor signaling pathway with the pleiotropic PPARgamma coactivator (PGC) cell viability counter screen (AID 1224822; note: series mostly up to about 46 µM)
# In short: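 Viability counter-screen read by fluorescence intensity after 30 min with CellTiter-Fluor at 37 C; PGC/ERR reporter cells were exposed to compounds for 17.5 h at 37 C following a 6 h preincubation.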
# [4] = qHTS assay to identify small molecule agonists of the estrogen related receptor signaling pathway with the pleiotropic PPARgamma coactivator (PGC) (AID 1224823)
# In short: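 Luminescence from One-Glo reagent (30 min, room temperature) was read after 18 h compound treatment at 37 C of PGC/ERR cells plated 6 h beforehand; compounds delivered in DMSO by pin tool.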
# [5] = qHTS assay to identify small molecule antagonists of the estrogen related receptor (ERR) signaling pathway from Tox21 library - cell viability counter screen (AID 1224834); note: nearly all actives have a fitted effect of over 30% in size
# In short: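 CellTiter-Fluor fluorescence, read after 30 min at 37 C, measures viability of ERR cells. Cells plated at 2,000/well and incubated 6 h before pin-tool compound addition, then exposed 17.5 hours at 37 C.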
# [6] = molecular target: Luciferin 4-monooxygenase (Photinus pyralis) (UniProt P08659); experiment: qHTS assay to identify small molecule inhibitors of firefly luciferase (AID 1224835); note: series mostly up to about 120 µM; nearly all actives have a fitted effect of over 25% in size
# In short: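 Quantitative HTS format; KM concentrations of both substrates. Purified P. pyralis FLuc activity quantified from luminescence images.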
# [7] = qHTS assay to identify small molecule agonists of the constitutive androstane receptor (CAR) signaling pathway - cell viability counter screen (AID 1224836); note: series mostly up to about 92 µM; nearly all actives have a fitted effect of over 45% in size
# In short: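 Counter screen multiplexed with the CAR reporter readout: HepG2 cells co-transfected with hCAR and the CYP2B6-2.2kb construct receive a 15-concentration compound series and 0.75 uM PK11195 (final), then CellTiter-Fluor fluorescence is read after 23 h.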
# [8] = qHTS assay to identify small molecule antagonists of the constitutive androstane receptor (CAR) signaling pathway - cell viability counter screen (AID 1224837); note: series mostly up to about 92 µM; nearly all actives have a fitted effect of over 45% in size
# In short: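 Cytotoxicity counter-screen: CellTiter-Fluor fluorescence after 23 h compound exposure (15-point qHTS) in double-stable HepG2-CYP2B6-hCAR cells, with 50 nM CITCO added.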
# [9] = molecular target: Nuclear receptor subfamily 1 group I member 3 (Homo sapiens) (UniProt Q14994); experiment: qHTS assay to identify small molecule antagonists of the constitutive androstane receptor (CAR) signaling pathway (AID 1224838);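 note: HepG2 cells stably expressing hCAR with CYP2B6 luciferase reporter stimulated by CITCO; nearly all actives have a fitted effect of over 40% in size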
# In short: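 Antagonism measured as luciferase signal (ONE-Glo, 30 min, room temperature) in CAR-stimulated cells: HepG2-CYP2B6-hCAR double-stable line exposed 24 hr at 37 C to compound in a 15-point series plus 50 nM CITCO.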
# [10] = molecular target: Nuclear receptor subfamily 1 group I member 3 (Homo sapiens) (UniProt Q14994); experiment: qHTS assay to identify small molecule agonists of the constitutive androstane receptor (CAR) signaling pathway (AID 1224839); note: nearly all actives have a fitted effect of over 15% in size; note: potency is the fitted concentration of half-maximal effect; for activation: series mostly up to about 92 µM
# In short: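 A 15-concentration quantitative screen uses HepG2 cells co-transfected stably with human CAR and CYP2B6-2.2kb reporter. Treatment lasts 24 h with 0.75 uM PK11195 final present; ONE-Glo luminescence is the signal.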
# [11] = qHTS assay to identify small molecule antagonists of the estrogen related receptor signaling pathway with the pleiotropic PPARgamma coactivator (PGC) from Tox21 10K library - cell viability counter screen (AID 1224840; active = well fitted cell-killing curve with a large enough effect in the repeat runs, not every such curve was filed as active; note: nearly all actives have a fitted effect of over 40% in size)
# In short: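 Counter-screen for cytotoxicity: after 17.5 h compound exposure at 37 C, CellTiter-Fluor reagent added to PGC/ERR cells for 30 min and fluorescence read. Cells were seeded at 2,000 per well 6 h before dosing.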
# [12] = molecular target: Thyrotropin receptor (Homo sapiens) (UniProt P16473); experiment: qHTS assay to identify small molecule agonists of the thyroid stimulating hormone receptor (TSHR) signaling pathway (AID 1224843; calls by dose curve; note: nearly all actives have a fitted effect of over 45% in size)
# In short: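 Compounds are titrated over 15 concentrations, in triplicate, onto TSHR-HEK293 cells seeded at 800/well. Plates sit 30 min at room temperature before cAMP-d2 and anti-cAMP cryptate are added; signal is read after a further hour.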
# [13] = qHTS assay to identify small molecule agonists of the hypoxia (HIF-1) signaling pathway - cell viability counter screen (AID 1224844; calls by dose curve; note: nearly all actives have a fitted effect of over 50% in size)
# In short: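 Cytotoxicity measured by CellTiter-Glo ATP luminescence in the wells also read for beta-lactamase signal. Cells were HRE-bla ME-180 (2,000/well, 0.5% dialyzed FBS), exposed to compounds for 17 h at 37C.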
# [14] = qHTS assay to identify small molecule agonists of H2AX (AID 1224845; active = well fitted activation curve with a large enough effect in the signal ratio in the repeat runs, not every such curve was filed as active; the % refers to the signal ratio)
# In short: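 Wild-type CHO-K1 cells plated overnight, then exposed 3 hr at 37C to compounds at 15 concentrations (0.76% DMSO). Lysed, then HTRF anti-pH2AX(S139)-cryptate/anti-H2AX-d2 detection after 24 hr at room temperature; emissions 665 and 620 nm.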
# [15] = qHTS assay to identify small molecule agonists of the hypoxia (HIF-1) signaling pathway (AID 1224846; active = well fitted activation curve with a large enough effect in the signal ratio in the repeat runs, not every such curve was filed as active; the % refers to the signal ratio)
# In short: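 Compounds added to ME-180 cells carrying hypoxia-response-element beta-lactamase reporter (0.5% dialyzed FBS, 5 h preplating), 17 h at 37C; agonist activity detected by CCF4-AM B/G FRET read-out.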
# [16] = qHTS assay to identify small molecule agonists of H2AX - cell viability counter screen (AID 1224847; calls by dose curve; note: top concentration of the series differs between compounds; nearly all actives have a fitted effect of over 30% in size)
# In short: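 We seed wild-type CHO-K1 cells overnight, treat them for 3 hr at 37C with compounds in 15-concentration series, and quantify remaining viability by CellTiter-Glo luminescence.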
# [17] = qHTS assay to identify small molecule antagonists of the estrogen related receptor signaling pathway with the pleiotropic PPARgamma coactivator (PGC) from Tox21 10K library (AID 1224841; call rule not given here; note: series mostly up to about 92 µM; actives are mostly falling curves and most rising ones were filed inactive; nearly all actives have a fitted effect of over 50% in size)
# In short: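 Luminescence (One-Glo, 30 min at room temperature) after 18 h compound treatment at 37 C of PGC/ERR reporter cells plated at 2,000 cells/well and settled 6 h beforehand.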
# [18] = qHTS assay to identify small molecule agonists of the estrogen related receptor signaling pathway with the pleiotropic PPARgamma coactivator (PGC) from Tox21 10K library (AID 1224842); note: nearly all actives have a fitted effect of over 15% in size
# In short: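 PGC/ERR reporter cells (NTP line) were seeded 2,000 per well, rested 6 h at 37 C/5% CO2, then pin-dosed with compounds in DMSO for 18 h at 37 C; luciferase read by One-Glo luminescence after 30 min at room temperature.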
# [19] = qHTS assay to identify small molecule antagonists of the estrogen related receptor (ERR) signaling pathway from Tox21 library (AID 1224848); note: nearly all actives have a fitted effect of over 50% in size
# In short: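 First, 2,000 ERR cells per well were plated and held 6 h at 37 C/5% CO2. Next, compounds in DMSO were pinned in and left 18 h at 37 C. Finally, ONE-Glo was added and luminescence read after 30 min at room temperature.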
# Sequence of Nuclear receptor subfamily 1 group I member 3 (Homo sapiens) (Q14994 whole entry, looked up): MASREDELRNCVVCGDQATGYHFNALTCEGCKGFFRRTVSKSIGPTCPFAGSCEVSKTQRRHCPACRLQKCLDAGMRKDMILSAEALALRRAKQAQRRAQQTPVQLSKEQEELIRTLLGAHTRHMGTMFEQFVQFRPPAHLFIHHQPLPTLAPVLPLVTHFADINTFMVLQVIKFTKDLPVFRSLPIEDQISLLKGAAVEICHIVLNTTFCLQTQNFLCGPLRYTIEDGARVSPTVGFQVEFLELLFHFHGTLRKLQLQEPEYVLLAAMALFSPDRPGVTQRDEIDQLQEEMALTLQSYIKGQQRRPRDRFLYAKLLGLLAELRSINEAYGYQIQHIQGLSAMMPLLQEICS
# Sequence of Luciferin 4-monooxygenase (Photinus pyralis) (P08659 whole entry, looked up): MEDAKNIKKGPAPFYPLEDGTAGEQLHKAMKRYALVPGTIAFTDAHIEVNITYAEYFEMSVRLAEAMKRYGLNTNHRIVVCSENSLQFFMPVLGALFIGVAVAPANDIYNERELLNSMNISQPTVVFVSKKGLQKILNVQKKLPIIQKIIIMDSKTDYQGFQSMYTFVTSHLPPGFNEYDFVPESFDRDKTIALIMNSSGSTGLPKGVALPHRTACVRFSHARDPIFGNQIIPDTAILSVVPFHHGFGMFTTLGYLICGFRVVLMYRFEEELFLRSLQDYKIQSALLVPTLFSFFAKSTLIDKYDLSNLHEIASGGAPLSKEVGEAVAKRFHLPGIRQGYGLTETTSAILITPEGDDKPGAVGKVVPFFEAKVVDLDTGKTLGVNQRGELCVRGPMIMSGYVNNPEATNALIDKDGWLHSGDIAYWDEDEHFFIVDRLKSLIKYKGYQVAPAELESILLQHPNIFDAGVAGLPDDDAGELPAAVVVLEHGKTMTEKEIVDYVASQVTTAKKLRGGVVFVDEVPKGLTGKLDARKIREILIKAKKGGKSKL
# Sequence of Thyrotropin receptor (Homo sapiens) (P16473 whole entry, looked up): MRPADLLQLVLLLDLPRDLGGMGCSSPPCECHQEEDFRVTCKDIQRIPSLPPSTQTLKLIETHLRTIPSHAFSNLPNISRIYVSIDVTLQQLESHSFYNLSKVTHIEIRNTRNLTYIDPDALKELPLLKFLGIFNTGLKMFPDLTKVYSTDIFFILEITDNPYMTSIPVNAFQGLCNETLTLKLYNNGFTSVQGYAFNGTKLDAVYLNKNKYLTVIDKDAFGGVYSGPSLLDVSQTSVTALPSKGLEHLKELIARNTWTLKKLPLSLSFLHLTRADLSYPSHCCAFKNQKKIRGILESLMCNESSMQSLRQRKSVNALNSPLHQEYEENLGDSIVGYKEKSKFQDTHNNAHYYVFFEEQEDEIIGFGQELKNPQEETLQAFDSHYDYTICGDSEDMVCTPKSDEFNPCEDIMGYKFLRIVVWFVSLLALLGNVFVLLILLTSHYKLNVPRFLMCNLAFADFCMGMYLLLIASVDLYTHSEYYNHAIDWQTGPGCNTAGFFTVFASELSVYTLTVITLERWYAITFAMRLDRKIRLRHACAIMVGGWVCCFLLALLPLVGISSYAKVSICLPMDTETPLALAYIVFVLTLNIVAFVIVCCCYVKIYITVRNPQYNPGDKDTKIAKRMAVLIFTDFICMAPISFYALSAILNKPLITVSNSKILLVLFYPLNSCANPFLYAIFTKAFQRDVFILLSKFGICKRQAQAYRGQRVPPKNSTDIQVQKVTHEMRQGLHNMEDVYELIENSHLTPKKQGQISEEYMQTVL
structure (smiles),measurement,setting,value
COc1ccc(-c2cc(=O)c3c(O)c(OC)c(OC)cc3o2)cc1O,Potency,[1],inactive
same,Potency,[2],inactive
same,Potency,[3],inactive
same,Potency,[4],inactive
CCC(O)CO (configuration not stated),Potency,[5],inactive
same,Potency,[6],inactive
same,Potency,[7],inactive
same,Potency,[8],inactive
same,Potency,[9],inactive
same,Potency,[10],inactive
same,Potency,[11],inactive
same,Potency,[12],inactive
same,Potency,[13],inactive
same,Potency,[14],inactive
same,Potency,[15],inactive
same,Potency,[16],inactive
O=C(O)C[C@H](O)C[C@H](O)/C=C/c1c(C2CC2)nc2ccccc2c1-c1ccc(F)cc1,"viability change, negative = cytotoxic",[5],0.576% [at 19 µM]
same,"activity change, negative = inhibition",[6],5.31% [at 23.6 µM]
same,"viability change, negative = cytotoxic",[7],-13.2% [at 19 µM]
same,"activity change, negative = cytotoxicity",[8],-0.918% [at 19 µM]
same,"activity, negative = inhibition",[9],-27.1% [at 19 µM]
same,activation,[10],-6.78% [at 19 µM]
same,"viability change, negative = cytotoxic",[11],-0.117% [at 19 µM]
same,"activity, negative = inhibition",[17],10.6% [at 19 µM]
same,activation,[18],-0.0293% [at 19 µM]
same,activation,[12],-24.9% [at 19 µM]
same,"activity change, negative = cytotoxicity",[13],-17.5% [at 15.8 µM]
same,activation (H2AX phosphorylation),[14],-2.12% [at 31.6 µM]
same,activation,[15],0.144% [at 15.8 µM]
same,"activity change, negative = cytotoxicity",[16],-0.332% [at 31.6 µM]
same,"activity, negative = inhibition",[19],60.7% [at 19 µM]
CC1CC2C3CCC4=CC(=O)C=C[C@]4(C)[C@@]3(F)[C@@H](O)C[C@]2(C)[C@@]1(O)C(=O)CO (some centres not stated),Potency,[3],inactive
C/C=C/C(=O)C1=C(C)C=CCC1(C)C,Potency,[5],inactive
same,Potency,[6],inactive
same,Potency,[7],inactive
same,Potency,[8],inactive
same,Potency,[9],inactive
same,Potency,[10],inactive
same,Potency,[11],inactive
same,Potency,[17],inactive
same,Potency,[18],inactive
same,Potency,[12],inactive
same,Potency,[13],inactive
same,Potency,[14],inactive
same,Potency,[15],inactive
same,Potency,[16],inactive
same,Potency,[19],inactive
NCc1ccco1,Potency,[5],inactive
same,Potency,[6],inactive
same,Potency,[7],inactive
same,Potency,[8],inactive
same,Potency,[9],inactive
same,Potency,[10],inactive
same,Potency,[11],inactive
same,Potency,[12],inactive
same,Potency,[13],inactive
same,Potency,[14],inactive
same,Potency,[15],inactive
same,Potency,[16],inactive
CCC1(O)CC2CN(CCc3c([nH]c4ccccc34)[C@@](C(=O)OC)(c3cc4c(cc3OC)N(C)C3[C@]45CCN4CC=C[C@@](CC)([C@@H](OC(C)=O)[C@]3(O)C(=O)OC)[C@H]45)C2)C1 (some centres not stated),Potency,[3],inactive
same,Potency,[4],inactive
CN1C2CCC1CC(OC(=O)c1c[nH]c3ccccc13)C2 (configuration not stated),Potency,[3],inactive
O=c1cc[nH]cc1,Potency,[5],inactive
same,Potency,[6],inactive
same,Potency,[7],inactive
same,Potency,[8],inactive
same,Potency,[9],inactive
same,Potency,[10],inactive
same,Potency,[11],inactive
same,Potency,[12],inactive
same,Potency,[13],inactive
same,Potency,[14],inactive
same,Potency,[15],inactive
same,Potency,[16],inactive
COc1cc2c(cc1OC)C1CC(=O)C(CC(C)C)CN1CC2 (configuration not stated),Potency,[3],inactive
c1ccc(C2CN3CCSC3=N2)cc1 (configuration not stated),Potency,[3],inactive
c1ccc(-c2ccccc2-c2ccccc2)cc1,Potency,[5],inactive
same,Potency,[6],inactive
same,Potency,[7],inactive
same,Potency,[8],inactive
same,Potency,[9],inactive
same,Potency,[10],27.3 µM (active)
same,Potency,[11],inactive
O=C(N[C@H](CO)[C@H](O)c1ccc([N+](=O)[O-])cc1)C(Cl)Cl,Potency,[3],inactive
same,Potency,[5],inactive
same,Potency,[6],inactive
same,Potency,[7],inactive
same,Potency,[8],inactive
same,Potency,[9],inactive
same,Potency,[13],inactive
same,Potency,[14],inactive
same,Potency,[16],inactive
